Source: publication PMC7819943, “Rice protein-binding microarrays: a tool to detect cis-acting elements near promoter regions in rice”
Whole data set: some 68,000 sequences, median “fluorescence intensity (a.u.)” near 9,100, cut for the highest 2% near 16,000. This is one part of a sample in which the highest values are shown more often than they occur.

Molecular target: OsWRKY34 (Oryza sativa, UniProt Q0JBA9 1-250)
Experiment: protein-binding microarray (RPBM); PBS, 2% BSA, 51.3 ng/ul salmon testes DNA, 50 uM zinc acetate, 200 nM TF, 25 C, 1 h; high values mean tight binding
Settings: protein: recombinant; tags: N-terminal polyhistidine and DsRed monomer fusion (pET32a); label: CyDye5-dUTP incorporated in the synthesized complementary strand; 3' TTTTT single-stranded linker to array surface; dsDNA, one strand shown
Procedure, shortened: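 Transcription factors were each fused at the N-terminus to a polyhistidine tag plus DsRed and expressed in E. coli BL21-CodonPlus before Ni–NTA purification. Binding to a double-stranded custom Agilent array was carried out with 200 nM protein at 25 °C for 1 h in PBS, 2% BSA, salmon testes DNA and 50 µM zinc acetate. The binding signal is per-feature fluorescence intensity, in arbitrary units, on an Axon 4000B scanner.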

Sequence of OsWRKY34 (Q0JBA9 entry or part of it): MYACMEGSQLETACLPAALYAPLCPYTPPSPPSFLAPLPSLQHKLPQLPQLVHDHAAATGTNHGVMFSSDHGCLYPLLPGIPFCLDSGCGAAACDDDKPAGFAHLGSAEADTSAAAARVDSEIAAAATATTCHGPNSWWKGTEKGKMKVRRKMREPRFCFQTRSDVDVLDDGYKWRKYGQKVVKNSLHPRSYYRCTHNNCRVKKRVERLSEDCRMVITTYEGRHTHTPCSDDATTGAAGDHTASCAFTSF

Row | Sequence | binding signal
1 | TTTCTTTGACTCGGTGACTTTGTGAGAGATGTTTTATGCCCGGAGTCACCTAGTGCAG | 9190 fluorescence intensity (a.u.)
2 | GGGTTCTTTCTGTAGTAGGGGTTTTTCTTTGTTTTCTCTTCGGAGTCACCTAGTGCAG | 17700 fluorescence intensity (a.u.)
3 | ACTTTGTCCACCCATTTTGTGTTGTCTCGTTGTTTCTATTCGGAGTCACCTAGTGCAG | 17000 fluorescence intensity (a.u.)
4 | TCATTATGGTGTTTCTTAATTGCTTTTTTCTTTTTATTATCGGAGTCACCTAGTGCAG | 8300 fluorescence intensity (a.u.)
5 | TAGGAGGTGGCGGCCGGTGGTGGCGGATCCGGCGGCGGGGCGGAGTCACCTAGTGCAG | 8840 fluorescence intensity (a.u.)
6 | TGCCAAGGACTGCATCTTCATCATTGCCTGGGTGTCCACCCGGAGTCACCTAGTGCAG | 8700 fluorescence intensity (a.u.)
7 | ATGCATTTCTTTTAGGATTTGTGATGTATTTTTCGTTTGACGGAGTCACCTAGTGCAG | 9640 fluorescence intensity (a.u.)
8 | ATGAATTAGGTGTGGTTCTCTTTAATCTGTTATTAGTCATCGGAGTCACCTAGTGCAG | 11000 fluorescence intensity (a.u.)
9 | GCCTGCGCCGATCCCCATCCATTCCGCGAGCGAGCGAGTGCGGAGTCACCTAGTGCAG | 8160 fluorescence intensity (a.u.)
10 | AACCACCACAAGCCGTTAACCCCGTTGTTTACCTCCTCCTCGGAGTCACCTAGTGCAG | 8190 fluorescence intensity (a.u.)
11 | GGCGCTTCTAGGGTTTGGTGGGGTTCGGGCGGGCGCGCCGCGGAGTCACCTAGTGCAG | 15600 fluorescence intensity (a.u.)
12 | CTAGTGAGGGGCGGGCGGGCGGGCAAGGGGAGCGGATGGGCGGAGTCACCTAGTGCAG | 19100 fluorescence intensity (a.u.)
13 | TTGACATCCTACGTTTGTGTTCCTCGTCACTCCACTATCGCGGAGTCACCTAGTGCAG | 8040 fluorescence intensity (a.u.)
14 | GCAGCGACGACATCTGACGGCCTCACCTACCTTTCGGTCTCGGAGTCACCTAGTGCAG | 8460 fluorescence intensity (a.u.)
15 | ACTCCATCAATTTTTCATTATGTCTGTGTTTGTCCTGACTCGGAGTCACCTAGTGCAG | 14900 fluorescence intensity (a.u.)
16 | GCGTGTGTTCTTGTGCTGGATTGTGGAGTTCTTGATCCCTCGGAGTCACCTAGTGCAG | 10000 fluorescence intensity (a.u.)
17 | AATTTTTTTTTGCTTACAAAGGGTGAAACTTTCTCTCTCTCGGAGTCACCTAGTGCAG | 8500 fluorescence intensity (a.u.)
18 | TACTTTATCCGCGGCGGGTAGCTGGGGAGGGAGGGGAGGCCGGAGTCACCTAGTGCAG | 22500 fluorescence intensity (a.u.)
19 | TTGGTTAGTTGCCACTCTCTCTCGCCGTGACCCTTTTTTACGGAGTCACCTAGTGCAG | 20600 fluorescence intensity (a.u.)
20 | TTCTCCCTTTATTTTTGTTTATATAATTTCCAGATCAAAGCGGAGTCACCTAGTGCAG | 8890 fluorescence intensity (a.u.)
21 | CGGCGCGGCGGAAGGAGGAGGGGTGGTGGATTCGTAGGGGCGGAGTCACCTAGTGCAG | 14600 fluorescence intensity (a.u.)
22 | CTAGTTGTGTTTGTTAATTTCTTTCTATACATGGGTTACCCGGAGTCACCTAGTGCAG | 11700 fluorescence intensity (a.u.)
23 | AGTTGTGGACTGGAAGAGAGGGGAGGCATGGGGACAAAGACGGAGTCACCTAGTGCAG | 9320 fluorescence intensity (a.u.)
